{
  "source": "PubChem BioAssay (NCI)",
  "note": "Values joined by “and” are separate entries in the source; they are usually repeats but may differ in a detail not shown here. Identical values can stand only once. Compounds without any hit were thinned out: in the full panel of roughly 83,000, 20% have a hit.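 Assay: single dose, 48 h. Readout: percent growth (0 = no net growth; negative = cell death). Active: <10.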 Values without a mark were called inactive. Active and inactive are the calls of the source.",
  "data": [
    {"system": "OVCAR-4 ovarian", "test": "NCI-60 one-dose screen, 48 h (100 = growth as untreated, 0 = no growth, -100 = all killed)", "details": "4.75 µM", "method": "(§1) Growth inhibition of the OVCAR-4 human tumor cell line is measured as a screen for anti-cancer activity. Cells are grown in 96 well plates and exposed to the test compound for 48 hours. Compounds are tested at a single concentration, which is 10^-5 M for most compounds. The reported endpoint is percent growth (GI% or GIPRCNT), where numbers from 0 - 100% represent growth inhibition, and numbers from -100% - 0 represent cell death. For example, a value of 40 represents 60% growth inhibition. A value of 0 means no net growth occurred over the course of the experiment. A value of -40 indicates 40% of cells at the beginning of the experiment died by the end of the experiment. A value of -100 means all cells are dead at the end of the experiment.\n(§2) NCI-60 Human Tumor Cell Lines Screen was performed using the standard one-dose NCI protocol, which is described in more detail at https://dtp.cancer.gov/discovery_development/nci-60/default.htm.\n(§3) Compounds with GIPRCNT values below 10 were considered active. Activity score was based on GIPRCNT using the following formula: […]\n(§4) Score is 0 for GIPRCNT values of 100 or above, 50 for GIPRCNT values of 0, and 100 for GIPRCNT values of -100.", "units": {"growth": "%"}, "values": [
      {"smiles": "CC(=O)OCC1OC([S-])C(OC(C)=O)C(OC(C)=O)C1OC(C)=O.[Au+].c1ccc(CN2[CH-]N(Cc3ccccc3)C(c3ccccc3)=C2c2ccccc2)cc1", "growth": 12.6}
    ]},
    {"system": "OVCAR-4 ovarian", "test": "NCI-60 one-dose screen, 48 h (100 = growth as untreated, 0 = no growth, -100 = all killed)", "details": "10 µM", "method": "as §1, §2, §3, §4", "units": {"growth": "%"}, "values": [
      {"smiles": "CC(=O)OCC1OC([S-])C(OC(C)=O)C(OC(C)=O)C1OC(C)=O.[Au+].c1ccc(CN2[CH-]N(Cc3ccccc3)C(c3ccccc3)=C2c2ccccc2)cc1", "growth": 34.2}
    ]},
    {"system": "OVCAR-4 ovarian", "test": "NCI-60 one-dose screen, 48 h (100 = growth as untreated, 0 = no growth, -100 = all killed)", "details": "10 µM unless noted", "method": "as §1, §2, §3, §4", "values": [
      {"smiles": "COc1ccn(C)c(=O)c1C#N", "growth": "114%"},
      {"smiles": "CC/C(=C(\\c1ccc(OCCN2CCOCC2)cc1)c1ccc(OC(=O)Cc2ccccc2)cc1)c1ccc(Cl)cc1", "growth": "120%"},
      {"smiles": "CC1(C)S[C@H]2CC[C@H]3OC(=O)[C@@H]1N23", "growth": "97.2%"},
      {"smiles": "CCOC(=O)c1cncn1C(C)c1ccccc1", "note": "(stereo not given)", "growth": "109%"},
      {"smiles": "C=CC[PH+](c1ccccc1)c1ccccc1.C=CC[PH+](c1ccccc1)c1ccccc1.[Pt+2].[S-]c1nc2ccccc2[nH]1.[S-]c1nc2ccccc2[nH]1", "growth": "4.93% (active)"},
      {"smiles": "OCCNC1CCCCC1", "growth": "111%"},
      {"smiles": "O=P1(N(CCCl)CCCl)NCCCO1", "note": "(stereo not given)", "growth": "111%"},
      {"smiles": "O=S1(=O)OCCO1", "growth": "99.4%"},
      {"smiles": "O=c1[nH]c(=O)[nH]c(=O)[nH]1", "growth": "119%"},
      {"smiles": "C[C@]12CC[C@@H](OC(=O)N(CCCl)N=O)C[C@@H]1CC[C@@H]1[C@@H]2CC[C@]2(C)C(=O)CC[C@@H]12", "growth": "73%"},
      {"smiles": "O=C(CCCN1CCC2(CC1)C(=O)NCN2c1ccccc1)c1ccc(F)cc1", "growth": "103% and 62.4%"},
      {"smiles": "CN(C)[C@@H]1C(=O)C(C(N)=O)=C(O)[C@@]2(O)C(=O)C3=C(O)c4c(O)ccc(Cl)c4[C@@](C)(O)[C@H]3C[C@@H]12", "growth": "98.3% and 98.6%"},
      {"smiles": "N#CCc1ccc(CC#N)cc1", "growth": "119%"},
      {"smiles": "C[C@]12CCc3sc(Nc4ccc(F)cc4)nc3C1=CC[C@@H]1[C@@H]2CC[C@]2(C)C(=O)CC[C@@H]12", "growth": "76.8%"},
      {"smiles": "O=[N+]([O-])c1cc(Cl)c(Cl)cc1Cl", "growth": "108% and 113%"},
      {"smiles": "N#CCCc1ccccc1", "growth": "110%"},
      {"smiles": "COc1ccc(O)c2c(=O)c3c(OC)cc4c(c3oc12)[C@@H]1C=CO[C@@H]1O4", "growth": "40.8%"},
      {"smiles": "O=C(O)C(F)F", "growth": "112%"},
      {"smiles": "O=P(O)(Nc1ccccc1)Nc1ccccc1", "growth": "99.9%"},
      {"smiles": "CC1OC(=O)C(C(C)C)NC(=O)C(C(C)C)OC(=O)C(C(C)C)NC(=O)C(C)OC(=O)C(C(C)C)NC(=O)C(C(C)C)OC(=O)C(C(C)C)NC(=O)C(C)OC(=O)C(C(C)C)NC(=O)C(C(C)C)OC(=O)C(C(C)C)NC1=O", "note": "(stereo not given)", "growth": "-17% (active)"},
      {"smiles": "CC1=C([Te]c2ccccc2)C(=O)c2ccccc2C1=O", "growth": "-72.4% (active)"},
      {"smiles": "C[C@]12CCC(=O)C[C@@H]1CC[C@@H]1[C@@H]2CC[C@]2(C)[C@@H](OC(=O)N(CCCl)N=O)CC[C@@H]12", "growth": "72.6%"},
      {"smiles": "C[C@]12CC[C@H](O)C[C@@H]1CC[C@@H]1[C@@H]2CC[C@]2(C)OC(=O)CC[C@@H]12", "growth": "104%"},
      {"smiles": "CC1=C2[C@H]3OC(=O)[C@@H](C)[C@@H]3CC[C@@]2(C)C=CC1=O", "growth": "110%"},
      {"smiles": "O=[N+]([O-])c1c(Cl)cc(Cl)c([N+](=O)[O-])c1Cl", "growth": "112%"},
      {"smiles": "NC(=O)Oc1cc(OC(N)=O)cc(N(CCCl)CCCl)c1", "growth": "74.7%"},
      {"smiles": "C[Se]/C=C1/C(=O)N(c2c(Cl)cccc2Cl)c2ccccc21", "growth": "34.3%"},
      {"smiles": "CNC(=O)CCl", "growth": "101%"},
      {"smiles": "Cc1cc[c-]cc1.Fc1c[c-]c(-c2ccccn2)c(F)c1.[Pt+2].c1ccc([PH+](c2ccccc2)c2ccccn2)cc1", "growth": "57.1%"},
      {"smiles": "CCCC[C@H]1C(=O)O[C@H](C)[C@H](NC(=O)c2cccc(NC=O)c2O)C(=O)O[C@@H](C)[C@@H]1OC(=O)CC(C)C", "growth": "40.9%"},
      {"smiles": "C[C@]12CC[C@H]3[C@@H](CC=C4c5nc(N)sc5CC[C@@]43C)[C@@H]1CC[C@@H]2O", "growth": "95.7%"},
      {"smiles": "Nc1c(Cl)c(Cl)nc(C(=O)O)c1Cl", "growth": "95.4%"},
      {"smiles": "C[C@]12CCC3[C@@H](C[C@@H]4SC(Nc5ccccc5)=N[C@@]45CC(=O)CC[C@]35C)[C@@H]1CCC2=O", "note": "(stereo not given in full)", "growth": "31.7%"},
      {"smiles": "CCC(=O)C(CC(C)[N+](C)(C)C)(c1ccccc1)c1ccccc1", "note": "(stereo not given)", "growth": "110%"},
      {"smiles": "COc1ccc(N)cc1OC", "growth": "96.8%"},
      {"smiles": "CC1=C(C)C(=O)O[C@@H]([C@](C)(O)[C@]2(O)CC[C@@]3(O)[C@@H]4C[C@H]5O[C@]56CC=CC(=O)[C@]6(C)[C@H]4CC[C@]23C)C1", "growth": "7.99% (active)"},
      {"smiles": "CN(C)c1ccc(C=C2C(=O)NC(=O)NC2=O)cc1", "growth": "116%"},
      {"smiles": "C=CC1CN2CCC1CC2C(O)c1ccnc2ccccc12", "note": "(stereo not given)", "growth": "129%"}
    ]}
  ]
}
